Laboratory results: ChEMBL document CHEMBL3988442, “University of Dundee, Small-Polar-MMV Screening Library” (2021)

Columns and labels:
[1] = biological target: T1, Aspartate--tRNA(Asp/Asn) ligase (Mycobacterium tuberculosis (strain ATCC 25618 / H37Rv)) (UniProt P9WFW3); experiment: Assay for Asp RNA synthetase-1 from Mycobacterium tuberculosis; type: functional; set-up: scale not given: direction of the effect not stated beside the values; conditions: 30 µM; further: in the data most compounds retested in dose-response had high values
T1 sequence (whole entry): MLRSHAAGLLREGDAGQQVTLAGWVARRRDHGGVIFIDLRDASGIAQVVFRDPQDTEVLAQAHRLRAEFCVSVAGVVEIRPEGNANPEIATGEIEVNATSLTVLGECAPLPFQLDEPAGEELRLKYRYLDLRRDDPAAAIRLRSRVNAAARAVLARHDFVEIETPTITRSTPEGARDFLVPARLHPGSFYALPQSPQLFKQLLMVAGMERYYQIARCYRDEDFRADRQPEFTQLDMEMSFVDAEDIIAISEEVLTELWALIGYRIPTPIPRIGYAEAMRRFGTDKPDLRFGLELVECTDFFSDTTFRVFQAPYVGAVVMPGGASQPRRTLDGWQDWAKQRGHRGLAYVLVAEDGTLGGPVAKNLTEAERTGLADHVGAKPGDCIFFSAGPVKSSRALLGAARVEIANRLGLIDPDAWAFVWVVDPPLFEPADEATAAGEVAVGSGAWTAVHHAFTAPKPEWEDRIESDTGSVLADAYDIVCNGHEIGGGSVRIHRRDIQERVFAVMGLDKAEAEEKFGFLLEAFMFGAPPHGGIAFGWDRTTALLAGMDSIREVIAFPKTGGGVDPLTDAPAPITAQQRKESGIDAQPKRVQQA

[2] = biological target: Shiga toxin 2 (Escherichia coli O157:H7) (UniProt P09385+P09386); experiment: E. coli 0.157:H7 Shiga Toxin SOP - stx2 screening assay; type: functional; set-up: scale not given: direction of the effect not stated beside the values; conditions: 30 µM

Question: How did the Percent Effect [1] turn out when c1cnc(OCc2nnc3n2CCN(CC2CC2)C3)nc1 was run?
Answer: 1.75%

Question: And the Percent Effect [2]?
Answer: 4.75%

Question: What does the source list for COc1ccccc1OC1(C(=O)O)CCN(c2nccnc2C)CC1?
Answer: Percent Effect [1]: 1.09%; Percent Effect [2]: -3.46%

Question: For O=C(N1CCC(Nc2cccnn2)CC1)C1(c2ccc(F)cc2)CC1, which Percent Effect [1] is on record?
Answer: 4.44%

Question: And the Percent Effect [2]?
Answer: -20.3%

Question: What does the source list for O=C(NCCCn1nc2ccccn2c1=O)NC1CCC(O)CC1 (centres undefined)?
Answer: Percent Effect [1]: 4.86%; Percent Effect [2]: -44.5%

Question: Which Percent Effect [1] does the source give for CC1c2ncc(COc3cccnc3)n2CCN1C(=O)C1=CCCC1 (centres undefined) here?
Answer: -4.09%

Question: What about the Percent Effect [2] of the same compound?
Answer: -30.8%

Question: How did the Percent Effect [1] turn out when COc1cccc(-c2noc(C3CCN(Cc4cccs4)C3)n2)c1 (centres undefined) was run?
Answer: -0.868%

Question: And the Percent Effect [2]?
Answer: -30%

Question: Which Percent Effect [1] does the source give for Cc1ncsc1C(=O)NC1CCN(Cc2ccc(C#N)cc2)CC1 here?
Answer: 1.55%

Question: And the Percent Effect [2]?
Answer: -28.6%

Question: CCS(=O)(=O)N1CCCc2ccc(NC(=O)Cc3ccc(F)cc3)cc21 was tested. Which Percent Effect [1] did it give?
Answer: 3.34%

Question: What about the Percent Effect [2] of the same compound?
Answer: 7.51%

Question: Which results are given for Cc1cccc(NC(=O)CNC(=O)Cn2ncc(Cl)c(Cl)c2=O)c1C?
Answer: Percent Effect [1]: 9.53%; Percent Effect [2]: -21.2%

Question: Which results are given for CCCNC(=O)CSc1nnc2[nH]c(=O)cc(CC)n12?
Answer: Percent Effect [1]: -6.58%; Percent Effect [2]: -11.3%

Question: Which results are given for Fc1cccc(CN2CCC(c3n[nH]c4ncccc34)CC2)c1F?
Answer: Percent Effect [1]: -3.17%; Percent Effect [2]: -6.18%

Question: Which results are given for O=C(NCCCN1CCOCC1)c1cc(-c2ccco2)[nH]n1?
Answer: Percent Effect [1]: -0.98%; Percent Effect [2]: -21.1%

Question: How did the Percent Effect [1] turn out when CC(C)Oc1ncccc1CNC(=O)c1ccco1 was run?
Answer: -4.72%

Question: What about the Percent Effect [2] of the same compound?
Answer: -7.65%

Question: For Cc1cccc(-n2cc(C(=O)N3CCCC(n4cccn4)C3)nn2)c1 (centres undefined), which Percent Effect [1] is on record?
Answer: 1.99%

Question: What about the Percent Effect [2] of the same compound?
Answer: -13.8%

Question: CC(=O)N1CCCC1c1ccc(-c2c(C)noc2C)cn1 (centres undefined) was tested. Which Percent Effect [1] did it give?
Answer: -1.44%

Question: And the Percent Effect [2]?
Answer: -2.58%

Question: Which Percent Effect [1] does the source give for Cc1ccn(CCC(=O)N2CCOC(c3nc(-c4cccs4)no3)C2)n1 (centres undefined) here?
Answer: -0.897%

Question: What about the Percent Effect [2] of the same compound?
Answer: 37.2%

Question: What does the source list for Cc1ncsc1C(=O)NC1CCN(CCC(N)=O)CC1?
Answer: Percent Effect [1]: -2.4%; Percent Effect [2]: 13.9%

Question: How did the Percent Effect [1] turn out when CC(CNc1cncc(-n2cccn2)n1)N(C)c1ccccc1 (centres undefined) was run?
Answer: 2.34%

Question: What about the Percent Effect [2] of the same compound?
Answer: 7.51%

Question: Which results are given for O=C(CN1CCCC(c2ccc(C(=O)O)cc2)C1)NC1CC1 (centres undefined)?
Answer: Percent Effect [1]: -1.07%; Percent Effect [2]: 6.8%

Question: How did the Percent Effect [1] turn out when NC(=O)C(CNC(=O)Cc1ccc(F)cc1)Cc1ccc(F)cc1 (centres undefined) was run?
Answer: -1.56%

Question: What about the Percent Effect [2] of the same compound?
Answer: -30.7%

Question: What does the source list for Cc1ccc(C(=O)N2CCCC(NC(=O)C(C)C)C2)c(O)c1 (centres undefined)?
Answer: Percent Effect [1]: 7%; Percent Effect [2]: 7.56%

Question: Which Percent Effect [1] does the source give for Cc1nc(CN2CCCC2c2c(C)nn(C)c2Cl)no1 (centres undefined) here?
Answer: -3.26%

Question: What about the Percent Effect [2] of the same compound?
Answer: 18.6%

Question: CCn1ccnc1CN1CCCC(CO)(Cc2cccc(Cl)c2)C1 (centres undefined) was tested. Which Percent Effect [1] did it give?
Answer: 10%

Question: And the Percent Effect [2]?
Answer: 15.9%

Question: For CCCc1nc(CN2CCCC(Cn3cncn3)C2)no1 (centres undefined), which Percent Effect [1] is on record?
Answer: -3.39%

Question: What about the Percent Effect [2] of the same compound?
Answer: -26.6%

Question: With Fc1cnc(N2C[C@H]3CCC[C@@]3(COc3ccccn3)C2)nc1 as the compound, how does the Percent Effect [1] read?
Answer: 0.435%

Question: What about the Percent Effect [2] of the same compound?
Answer: 2.51%

Question: What does the source list for CC(C)c1nc2n(n1)CC(NCc1nc(-c3cccnc3)no1)CC2 (centres undefined)?
Answer: Percent Effect [1]: -2.88%; Percent Effect [2]: -31.5%

Question: For CC(=O)Nc1cccc(OCCNC(=O)N(C)Cc2ccco2)c1, which Percent Effect [1] is on record?
Answer: -1.02%

Question: What about the Percent Effect [2] of the same compound?
Answer: -16.7%

Question: Which results are given for Cc1nc(C)n(CC2CCCN2CC(=O)Nc2ccnn2C(C)C)n1 (centres undefined)?
Answer: Percent Effect [1]: -1.15%; Percent Effect [2]: 23.4%

Question: Cc1cccnc1CNCC1(O)CCCN(CC2CCCCC2)C1=O (centres undefined) was tested. Which Percent Effect [1] did it give?
Answer: -2.28%

Question: What about the Percent Effect [2] of the same compound?
Answer: 13.1%

Question: How did the Percent Effect [1] turn out when COc1cccc(-n2nnc(C(=O)N3CCN(C)CC3C)c2C)c1 (centres undefined) was run?
Answer: -2.92%

Question: What about the Percent Effect [2] of the same compound?
Answer: -48.2%

Question: For COc1ccc(Cl)cc1NCC(=O)NCCc1ccccn1, which Percent Effect [1] is on record?
Answer: -0.954%

Question: What about the Percent Effect [2] of the same compound?
Answer: 25.8%

Question: For Cn1cc(NC(=O)N2CCC(c3ccccc3)CC2)ccc1=O, which Percent Effect [1] is on record?
Answer: 55%

Question: What about the Percent Effect [2] of the same compound?
Answer: 21.8%

Question: O=C(CSc1nncs1)N1CCN(Cc2ccc(Cl)s2)CC1 was tested. Which Percent Effect [1] did it give?
Answer: -5.38%

Question: What about the Percent Effect [2] of the same compound?
Answer: -5.37%

Question: Which results are given for c1coc(-c2noc(CN3CCC(c4ccn[nH]4)CC3)n2)c1?
Answer: Percent Effect [1]: 0.546%; Percent Effect [2]: 0.0749%

Question: How did the Percent Effect [1] turn out when O=C1NC(c2ccccc2)=N[C@@]12CC[C@@H]1CN(Cc3ccco3)C[C@@H]12 was run?
Answer: 3.61%

Question: And the Percent Effect [2]?
Answer: -16.5%

Question: For COC(=O)NCc1cc2n(n1)CCCN(C(C)=O)C2, which Percent Effect [1] is on record?
Answer: -4.82%

Question: What about the Percent Effect [2] of the same compound?
Answer: 15.5%

Question: How did the Percent Effect [1] turn out when CCc1nc(COc2ccc(OCc3cnn(C)c3)cc2)no1 was run?
Answer: 0.524%

Question: And the Percent Effect [2]?
Answer: -31%

Question: With CCOCC1CN(C(=O)c2cccn2C)Cc2cnn(CC3CC3)c21 (centres undefined) as the compound, how does the Percent Effect [1] read?
Answer: 5.55%

Question: What about the Percent Effect [2] of the same compound?
Answer: -5.56%

Question: What does the source list for Cc1ccc(N2CCCC3(COCCN(c4nccs4)C3)C2)nn1 (centres undefined)?
Answer: Percent Effect [1]: -0.638%; Percent Effect [2]: -17.6%

Question: For COc1ccccc1CC(=O)N1CCCC(n2nc(C)cc2C)C1 (centres undefined), which Percent Effect [1] is on record?
Answer: -1.4%

Question: And the Percent Effect [2]?
Answer: 10.9%

Question: For Cc1nc(C2CCCN2C(=O)c2cnns2)no1 (centres undefined), which Percent Effect [1] is on record?
Answer: -4.19%

Question: And the Percent Effect [2]?
Answer: 27.5%

Question: With CCOC(=O)N1CCN(c2nc(NC)c3ccccc3n2)CC1 as the compound, how does the Percent Effect [1] read?
Answer: -2.29%

Question: What about the Percent Effect [2] of the same compound?
Answer: -9.78%

Question: How did the Percent Effect [1] turn out when Cc1cc(-c2cnc(N3CCCC(C)C3)nc2-c2cccnc2C)on1 (centres undefined) was run?
Answer: 7.13%

Question: And the Percent Effect [2]?
Answer: -30.1%

Question: How did the Percent Effect [1] turn out when Cn1cnnc1C1CCN(C(=O)CCCOc2ccccc2F)CC1 was run?
Answer: 0.819%

Question: What about the Percent Effect [2] of the same compound?
Answer: -1.48%

Question: With CN1CC(C(=O)NC(C)(C)C)CC1=O (centres undefined) as the compound, how does the Percent Effect [1] read?
Answer: 0.616%

Question: And the Percent Effect [2]?
Answer: -21.3%

Question: Which Percent Effect [1] does the source give for Cc1cc(F)c(S(=O)(=O)NCCCN2CCC(O)CC2)cc1F here?
Answer: 11.3%

Question: And the Percent Effect [2]?
Answer: -69.6%

Question: Which Percent Effect [1] does the source give for CC(C)CN1CCC2(CCN(C(=O)c3ccc(F)cc3)CC2)C1=O here?
Answer: -3.41%

Question: What about the Percent Effect [2] of the same compound?
Answer: -8.12%
